# Unmarked numbers belong to inactive results.
# What was measured:
# Assay in all cases: log2 ratio of Biotin-Ahx-Ub-VS probe labelling (fragment/DMSO); higher = less target engagement (more negative = stronger competition), active = hit call of the paper (q ≤ 0.05, log2 ratio ≤ -1)
# Conditions in all cases: compound concentration: 200 uM; treatment time: 3 h
# OTUD6B = molecular target: T1, OTUD6B (UniProt Q8N6M0)
# T1 sequence (whole entry): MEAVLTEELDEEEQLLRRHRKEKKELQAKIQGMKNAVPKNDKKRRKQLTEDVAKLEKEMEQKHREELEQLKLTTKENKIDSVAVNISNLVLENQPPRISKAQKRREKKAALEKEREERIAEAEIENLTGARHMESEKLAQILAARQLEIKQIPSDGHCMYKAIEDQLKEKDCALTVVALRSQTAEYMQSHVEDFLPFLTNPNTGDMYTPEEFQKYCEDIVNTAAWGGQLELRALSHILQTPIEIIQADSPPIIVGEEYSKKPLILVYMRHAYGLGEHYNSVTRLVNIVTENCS
# Summary of the method: (§1)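 HEK293T lysate (495 µg per sample, in Tris/CHAPS/IGEPAL buffer with protease inhibitors) was exposed in triplicate for 3 h to fragment at 200 µM or to vehicle, then to Biotin-Ahx-Ub-VS at 0.5 µM final for 1 h. Labelled DUBs were enriched on NeutrAvidin, digested with LysC and trypsin, and analysed by diaPASEF LC-MS/MS. Spectronaut label-free quantities were normalised to the global median, and values are average log2 ratios of fragment over vehicle from an unpaired t-test. Only proteins with ≥2 unique peptides were used.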
# OTUD7B = molecular target: T2, OTUD7B (UniProt Q6GQQ9)
# T2 sequence (whole entry): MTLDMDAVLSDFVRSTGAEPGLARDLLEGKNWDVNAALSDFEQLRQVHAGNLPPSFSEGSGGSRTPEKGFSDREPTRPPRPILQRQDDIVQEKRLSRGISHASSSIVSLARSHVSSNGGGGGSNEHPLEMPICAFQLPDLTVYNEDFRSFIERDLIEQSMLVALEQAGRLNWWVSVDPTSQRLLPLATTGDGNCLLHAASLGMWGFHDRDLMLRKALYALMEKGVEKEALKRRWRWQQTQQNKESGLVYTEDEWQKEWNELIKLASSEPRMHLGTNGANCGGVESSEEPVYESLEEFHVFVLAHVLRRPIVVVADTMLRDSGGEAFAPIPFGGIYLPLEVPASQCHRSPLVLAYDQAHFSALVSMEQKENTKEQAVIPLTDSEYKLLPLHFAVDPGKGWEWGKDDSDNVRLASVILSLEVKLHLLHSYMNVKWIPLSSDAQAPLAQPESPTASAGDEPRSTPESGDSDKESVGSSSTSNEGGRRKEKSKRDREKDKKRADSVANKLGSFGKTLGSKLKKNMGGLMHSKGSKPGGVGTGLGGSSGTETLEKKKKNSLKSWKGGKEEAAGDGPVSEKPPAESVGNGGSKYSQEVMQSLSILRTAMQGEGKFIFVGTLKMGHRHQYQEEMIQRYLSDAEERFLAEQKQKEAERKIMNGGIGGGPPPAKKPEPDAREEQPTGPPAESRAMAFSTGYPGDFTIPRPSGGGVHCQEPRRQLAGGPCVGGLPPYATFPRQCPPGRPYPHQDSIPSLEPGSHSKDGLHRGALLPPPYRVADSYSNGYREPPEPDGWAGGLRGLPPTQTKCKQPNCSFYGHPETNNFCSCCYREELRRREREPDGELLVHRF
# Summary of the method: as §1
# PRPF8 = PRPF8 (UniProt Q6P2Q9)
# Summary of the method: as §1
# PSMD7 = molecular target: T3, PSMD7 (UniProt P51665)
# T3 sequence (whole entry): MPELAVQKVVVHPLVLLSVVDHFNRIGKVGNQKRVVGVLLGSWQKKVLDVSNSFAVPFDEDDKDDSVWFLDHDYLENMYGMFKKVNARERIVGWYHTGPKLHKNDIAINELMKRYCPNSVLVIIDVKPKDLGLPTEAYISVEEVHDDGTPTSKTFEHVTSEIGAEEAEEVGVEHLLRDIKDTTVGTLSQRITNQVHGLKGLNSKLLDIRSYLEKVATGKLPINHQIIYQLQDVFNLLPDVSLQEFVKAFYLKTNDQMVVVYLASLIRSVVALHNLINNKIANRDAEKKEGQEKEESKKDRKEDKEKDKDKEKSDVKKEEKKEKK
# Summary of the method: as §1
# UCHL1 = UCHL1 (UniProt P09936)
# Summary of the method: as §1
# UCHL3 = molecular target: T4, UCHL3 (UniProt P15374)
# T4 sequence (whole entry): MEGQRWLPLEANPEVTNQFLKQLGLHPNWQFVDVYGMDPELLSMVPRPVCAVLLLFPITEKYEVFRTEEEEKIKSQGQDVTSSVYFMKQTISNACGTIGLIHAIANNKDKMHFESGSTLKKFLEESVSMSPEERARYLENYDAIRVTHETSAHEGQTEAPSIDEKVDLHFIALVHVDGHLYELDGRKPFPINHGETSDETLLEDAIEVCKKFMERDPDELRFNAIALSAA
# Summary of the method: as §1
# UCHL5 = molecular target: T5, UCHL5 (UniProt Q9Y5K5)
# T5 sequence (whole entry): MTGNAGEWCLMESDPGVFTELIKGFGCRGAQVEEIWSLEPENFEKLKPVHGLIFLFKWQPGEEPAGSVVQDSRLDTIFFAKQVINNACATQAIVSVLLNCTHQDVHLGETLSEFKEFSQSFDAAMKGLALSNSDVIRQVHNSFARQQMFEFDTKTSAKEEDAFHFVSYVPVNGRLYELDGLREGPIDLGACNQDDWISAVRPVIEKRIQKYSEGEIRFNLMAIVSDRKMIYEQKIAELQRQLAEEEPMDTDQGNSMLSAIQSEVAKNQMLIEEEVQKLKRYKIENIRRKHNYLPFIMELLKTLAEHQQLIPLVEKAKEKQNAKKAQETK
# Summary of the method: as §1
# USP10 = USP10 (UniProt Q14694)
# Summary of the method: as §1
# USP15 = molecular target: T6, USP15 (UniProt Q9Y4E8)
# T6 sequence (whole entry): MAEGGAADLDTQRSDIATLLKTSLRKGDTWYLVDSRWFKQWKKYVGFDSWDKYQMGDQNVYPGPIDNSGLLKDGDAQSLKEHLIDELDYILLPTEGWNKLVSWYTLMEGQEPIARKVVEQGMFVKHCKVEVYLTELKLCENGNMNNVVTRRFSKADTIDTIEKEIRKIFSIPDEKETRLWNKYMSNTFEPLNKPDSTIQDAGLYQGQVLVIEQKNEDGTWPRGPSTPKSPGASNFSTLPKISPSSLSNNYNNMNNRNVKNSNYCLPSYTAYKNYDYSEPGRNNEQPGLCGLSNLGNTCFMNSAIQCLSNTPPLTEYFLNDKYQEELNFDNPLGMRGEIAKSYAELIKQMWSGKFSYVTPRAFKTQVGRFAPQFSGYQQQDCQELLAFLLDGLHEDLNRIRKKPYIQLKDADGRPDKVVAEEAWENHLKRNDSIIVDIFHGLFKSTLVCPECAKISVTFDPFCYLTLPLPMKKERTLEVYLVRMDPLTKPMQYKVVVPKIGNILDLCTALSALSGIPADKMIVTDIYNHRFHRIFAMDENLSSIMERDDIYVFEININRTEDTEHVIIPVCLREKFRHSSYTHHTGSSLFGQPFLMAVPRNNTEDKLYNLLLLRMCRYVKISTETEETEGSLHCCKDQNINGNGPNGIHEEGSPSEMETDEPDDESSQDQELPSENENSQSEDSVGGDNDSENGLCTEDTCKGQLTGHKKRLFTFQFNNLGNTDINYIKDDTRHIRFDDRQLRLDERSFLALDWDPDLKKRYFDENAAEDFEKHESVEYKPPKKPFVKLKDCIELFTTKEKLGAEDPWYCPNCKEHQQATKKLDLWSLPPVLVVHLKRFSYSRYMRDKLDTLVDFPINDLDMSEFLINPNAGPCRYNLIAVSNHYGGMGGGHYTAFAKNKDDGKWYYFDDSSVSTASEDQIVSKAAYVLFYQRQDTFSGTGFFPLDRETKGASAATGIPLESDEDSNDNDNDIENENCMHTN
# Summary of the method: as §1
# USP16 = USP16 (UniProt Q9Y5T5)
# Summary of the method: as §1
# USP10, sequence (Q14694 whole entry): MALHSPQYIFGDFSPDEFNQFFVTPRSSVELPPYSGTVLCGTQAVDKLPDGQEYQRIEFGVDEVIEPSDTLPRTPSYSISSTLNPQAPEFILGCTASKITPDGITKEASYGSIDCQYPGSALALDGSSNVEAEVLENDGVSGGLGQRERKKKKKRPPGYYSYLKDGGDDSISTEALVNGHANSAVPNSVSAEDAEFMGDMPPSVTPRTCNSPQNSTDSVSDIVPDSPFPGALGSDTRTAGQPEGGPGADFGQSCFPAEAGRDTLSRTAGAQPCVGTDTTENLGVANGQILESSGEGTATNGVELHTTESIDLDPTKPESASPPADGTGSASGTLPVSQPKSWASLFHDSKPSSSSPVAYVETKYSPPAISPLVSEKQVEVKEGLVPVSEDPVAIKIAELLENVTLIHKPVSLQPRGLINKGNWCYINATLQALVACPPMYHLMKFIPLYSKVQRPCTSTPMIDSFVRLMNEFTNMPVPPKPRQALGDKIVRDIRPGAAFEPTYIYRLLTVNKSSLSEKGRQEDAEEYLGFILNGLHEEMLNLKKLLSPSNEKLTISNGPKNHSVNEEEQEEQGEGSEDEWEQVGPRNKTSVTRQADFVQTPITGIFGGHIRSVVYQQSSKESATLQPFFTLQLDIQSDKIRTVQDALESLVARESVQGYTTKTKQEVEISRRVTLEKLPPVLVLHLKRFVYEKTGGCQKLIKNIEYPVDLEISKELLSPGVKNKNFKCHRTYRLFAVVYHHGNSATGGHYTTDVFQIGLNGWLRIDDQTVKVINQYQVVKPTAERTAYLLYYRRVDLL
# UCHL1, sequence (P09936 whole entry, looked up): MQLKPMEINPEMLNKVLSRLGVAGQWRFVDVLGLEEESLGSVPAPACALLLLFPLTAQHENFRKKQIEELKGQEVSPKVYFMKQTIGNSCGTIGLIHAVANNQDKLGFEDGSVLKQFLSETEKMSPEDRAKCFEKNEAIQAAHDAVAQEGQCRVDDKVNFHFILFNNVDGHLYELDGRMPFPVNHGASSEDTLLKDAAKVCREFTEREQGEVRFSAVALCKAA
# USP16, sequence (Q9Y5T5 whole entry, looked up): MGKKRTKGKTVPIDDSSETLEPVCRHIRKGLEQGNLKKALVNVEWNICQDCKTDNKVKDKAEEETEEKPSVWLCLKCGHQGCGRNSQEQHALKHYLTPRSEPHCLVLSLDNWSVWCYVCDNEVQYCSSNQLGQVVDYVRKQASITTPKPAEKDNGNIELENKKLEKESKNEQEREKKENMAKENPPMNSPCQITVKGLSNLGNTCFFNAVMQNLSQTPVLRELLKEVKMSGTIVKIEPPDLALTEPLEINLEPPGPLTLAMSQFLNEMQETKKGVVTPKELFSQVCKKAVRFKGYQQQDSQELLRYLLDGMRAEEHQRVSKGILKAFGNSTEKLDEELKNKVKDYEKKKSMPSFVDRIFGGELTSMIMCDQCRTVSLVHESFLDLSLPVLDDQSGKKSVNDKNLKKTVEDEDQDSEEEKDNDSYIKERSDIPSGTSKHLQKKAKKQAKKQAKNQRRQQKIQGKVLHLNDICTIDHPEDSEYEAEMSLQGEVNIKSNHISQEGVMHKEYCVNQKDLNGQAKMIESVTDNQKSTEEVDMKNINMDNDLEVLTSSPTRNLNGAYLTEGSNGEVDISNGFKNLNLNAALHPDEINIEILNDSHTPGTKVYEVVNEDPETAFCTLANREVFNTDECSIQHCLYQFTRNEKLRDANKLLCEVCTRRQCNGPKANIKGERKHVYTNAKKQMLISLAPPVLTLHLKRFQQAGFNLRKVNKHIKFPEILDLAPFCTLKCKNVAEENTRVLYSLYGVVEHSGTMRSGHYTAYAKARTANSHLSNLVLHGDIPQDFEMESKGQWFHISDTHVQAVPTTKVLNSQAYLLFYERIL
smiles,measurement,setting,value
O=C(CCl)N1CCC(C(O)c2ccc(F)cc2)CC1 (stereo not given),log2 ratio of Biotin-Ahx-Ub-VS probe labelling,OTUD6B,0.0694
same,log2 ratio of Biotin-Ahx-Ub-VS probe labelling,OTUD7B,-0.134
same,log2 ratio of Biotin-Ahx-Ub-VS probe labelling,PRPF8,-0.0885
same,log2 ratio of Biotin-Ahx-Ub-VS probe labelling,PSMD7,-0.0381
same,log2 ratio of Biotin-Ahx-Ub-VS probe labelling,UCHL1,-1.31 (active)
same,log2 ratio of Biotin-Ahx-Ub-VS probe labelling,UCHL3,0.426
same,log2 ratio of Biotin-Ahx-Ub-VS probe labelling,UCHL5,0.12
same,log2 ratio of Biotin-Ahx-Ub-VS probe labelling,USP10,-0.257
same,log2 ratio of Biotin-Ahx-Ub-VS probe labelling,USP15,0.278
same,log2 ratio of Biotin-Ahx-Ub-VS probe labelling,USP16,0.191

# From the supplement of paper PMC11732987, “Enantioselective OTUD7B fragment discovery through chemoproteomics screening and high-throughput optimisation” (Communications Chemistry, 2025)
